# Activity calls are given as the source filed them. Unless noted, the rule behind the calls is not given here.
# What was measured:
# [1] = resazurin metabolic signal in HepG2 cells – cell-based, resazurin fluorescence, 24 h, PK04 Diversity Set, profiling panel (AID 1172); details: HepG2 viability, higher = more signal
# [2] = budding yeast growth changes without added modifier – OD600, strain BY4716, 24 h, basal condition, primary screen (AID 1173); details: S. cerevisiae BY4716 growth, OD600, 24 h; higher = more signal, called active from +8 up or from −8 down
# [3] = viability profiling in MM1S myeloma cells – cell-based, resazurin fluorescence, basal, 24 h, PK04 Diversity Set, profiling panel (AID 1174); details: higher = more signal, called active from +8 up or from −8 down;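 note: MM1S multiple myeloma cell line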
# [4] = target: Dihydroorotate dehydrogenase (quinone), mitochondrial (Plasmodium falciparum (isolate 3D7)) (UniProt Q08210); assay: inhibition of P. falciparum DHODH – biochemical, C-terminal His tag, absorbance 600 nm, primary screen (AID 1175); details: PfDHODH enzyme, DCIP absorbance 600 nm; higher = more signal, called active from +8 up or from −8 down;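 note: recombinant parasite enzyme with a five histidine tag at its C terminus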
# Chain of Dihydroorotate dehydrogenase (quinone), mitochondrial (Plasmodium falciparum (isolate 3D7)) (Q08210 whole entry, looked up): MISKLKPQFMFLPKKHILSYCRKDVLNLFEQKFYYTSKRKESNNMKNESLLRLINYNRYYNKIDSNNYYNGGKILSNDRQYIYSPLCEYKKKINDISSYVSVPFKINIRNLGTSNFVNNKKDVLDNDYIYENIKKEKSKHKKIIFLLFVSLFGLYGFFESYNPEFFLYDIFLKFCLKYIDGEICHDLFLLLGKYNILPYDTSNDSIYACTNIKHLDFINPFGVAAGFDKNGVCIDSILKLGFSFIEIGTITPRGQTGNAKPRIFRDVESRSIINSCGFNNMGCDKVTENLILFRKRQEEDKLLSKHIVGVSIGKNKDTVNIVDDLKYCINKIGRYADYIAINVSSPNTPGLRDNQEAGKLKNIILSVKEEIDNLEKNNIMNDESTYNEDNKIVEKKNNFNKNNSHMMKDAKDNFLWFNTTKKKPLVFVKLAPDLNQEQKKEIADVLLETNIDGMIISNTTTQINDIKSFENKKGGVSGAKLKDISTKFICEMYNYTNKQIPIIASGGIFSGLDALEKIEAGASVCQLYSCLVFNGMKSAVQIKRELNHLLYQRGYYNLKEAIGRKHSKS
# [5] = inhibition of PAO1 biofilm formation – strain PAO1, LB-PBS medium, absorbance 600 nm, primary screen (AID 1176); details: P. aeruginosa PAO1 growth/biofilm, A600, 12 h; higher = more signal
# [6] = growth modulation of vineyard yeast isolate – strain RM11-1a, OD600, basal, 24 h, primary screen (AID 1177);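 note: cultures grown under basal conditions with no added stressor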; details: S. cerevisiae RM11-1a growth, OD600, 24 h; higher = more signal, called active from +8 up or from −8 down
# [7] = growth of efflux-deficient E. coli DRC39 – strain DRC39, OD650, 24 h, E. coli filamentation inducers, primary screen (AID 1178);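 note: growth measured as culture turbidity by optical density at 650 nm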; details: E. coli DRC39 acrAB, higher = more signal, called active from +8 up or from −8 down
# [8] = growth of efflux-deficient E. coli DRC39 – strain DRC39, OD650, 48 h, E. coli filamentation inducers, primary screen (AID 1179);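 note: screen aims at cell division blockers that make cells filament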; details: E. coli DRC39 delta-acrAB growth, higher = more signal, called active from +8 up or from −8 down
# [9] = viability profiling in RPMI8226 myeloma cells – cell-based, resazurin fluorescence, basal, 24 h, PK04 Diversity Set, profiling panel (AID 1180); details: higher = more signal;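 note: RPMI8826 multiple myeloma cell line at 5000 cells per well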
# [10] = target: E3 ubiquitin-protein ligase XIAP (Homo sapiens) (UniProt P98170); assay: small molecules binding XIAP protein – biophysical, small-molecule microarray, fluorescence 635 nm, primary screen (AID 1181); details: higher = more signal;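 note: score merges 667 nm emission and signal to noise over triplicate slides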
# Chain of E3 ubiquitin-protein ligase XIAP (Homo sapiens) (P98170 whole entry, looked up, the tested form may be a part): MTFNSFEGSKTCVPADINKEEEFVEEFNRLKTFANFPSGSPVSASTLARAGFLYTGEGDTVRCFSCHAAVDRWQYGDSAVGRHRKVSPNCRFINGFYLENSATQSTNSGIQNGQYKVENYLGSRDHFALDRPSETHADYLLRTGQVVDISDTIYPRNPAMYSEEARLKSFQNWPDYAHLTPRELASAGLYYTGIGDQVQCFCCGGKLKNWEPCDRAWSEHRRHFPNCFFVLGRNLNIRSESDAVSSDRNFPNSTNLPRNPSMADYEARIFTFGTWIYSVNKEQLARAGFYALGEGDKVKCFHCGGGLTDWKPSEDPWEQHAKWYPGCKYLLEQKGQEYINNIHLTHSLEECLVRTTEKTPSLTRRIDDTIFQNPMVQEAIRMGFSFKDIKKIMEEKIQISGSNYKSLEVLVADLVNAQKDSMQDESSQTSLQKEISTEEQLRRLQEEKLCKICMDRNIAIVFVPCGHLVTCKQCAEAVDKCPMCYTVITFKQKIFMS
# [11] = test system: XIP peptide (Xip251-270) binding; assay: XIP fragment 251-270 binding compounds – biochemical, small-molecule microarray, fluorescence 635/667 nm, 0.1 µg/mL protein, primary screen (AID 1182); details: fluorescent protein binding, 635 nm, higher = more signal, called active from +8 up or from −8 down
# XIP peptide (Xip251-270) = assay: compounds binding XIP fragment 251-270 – biochemical, small-molecule microarray, fluorescence 635/667 nm, 0.5 µg/mL protein, primary screen (AID 1183); details: fluorescence 635 nm, higher = more signal
# [12] = blood-stage malaria parasite viability loss – strain 3D7, DAPI fluorescence, 100 nL, primary screen (AID 1184);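 note: parasites grown inside human red blood cells in medium with human serum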; details: P. falciparum 3D7 growth, 3 d, higher = more signal
# [13] = target: Homeobox protein Hox-A13 (Mus musculus) (UniProt Q62424); assay: disruptors of Hoxa13 oligonucleotide interaction – biochemical, fluorescence polarization, labeled oligonucleotide, primary screen (AID 1185); details: Hoxa13:DNA binding, 15 min, higher = more signal, called active from +8 up or from −8 down
# Chain of Homeobox protein Hox-A13 (Mus musculus) (Q62424 whole entry, looked up): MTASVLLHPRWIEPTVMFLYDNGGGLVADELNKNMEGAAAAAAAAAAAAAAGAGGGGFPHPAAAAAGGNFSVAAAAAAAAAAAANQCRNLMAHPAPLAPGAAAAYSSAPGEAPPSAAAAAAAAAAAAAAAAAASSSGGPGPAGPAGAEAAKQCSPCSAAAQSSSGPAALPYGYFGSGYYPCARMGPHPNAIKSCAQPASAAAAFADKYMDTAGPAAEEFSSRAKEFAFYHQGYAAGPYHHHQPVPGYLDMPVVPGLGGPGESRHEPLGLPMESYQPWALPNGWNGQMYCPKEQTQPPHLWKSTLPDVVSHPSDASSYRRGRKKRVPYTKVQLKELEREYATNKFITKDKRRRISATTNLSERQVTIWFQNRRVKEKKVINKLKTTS
# [14] = blockers of DNA damage checkpoint Chk1 activation – imaging, HeLa, hydroxyurea, phospho-Chk1 antibody, percent positive cells, primary screen (AID 1186); details: hydroxyurea-induced phospho-Chk1 immunofluorescence imaging, higher = more signal
# [15] = blockers of DNA damage checkpoint Chk1 activation – imaging, HeLa, hydroxyurea, phospho-Chk1 nuclear intensity, primary screen (AID 1187); details: hydroxyurea-induced phospho-Chk1 immunofluorescence imaging, higher = more signal
SMILES,z-score [1],z-score [2],z-score [3],composite z-score [4],z-score [5],z-score [6],z-score [7],z-score [8],z-score [9],composite z-score [10],composite z-score [11],composite z-score (XIP peptide (Xip251-270)),z-score [12],z-score [13],z-score [14],z-score [15]
CO[C@H]1O[C@H](CO)[C@@H](OC(=O)Nc2ccc3c(c2)OCO3)[C@H](OC(=O)Nc2ccccc2-c2ccccc2)[C@@H]1OC(=O)Nc1ccccc1-c1ccccc1,-0.659,1.42 (inactive),-0.443 (inactive),0.237 (inactive),1.14 (inactive),2.33 (inactive),-0.243 (inactive),-0.0545 (inactive),-0.427,0.28,1.03 (inactive),0.561,-2.6,-2.64 (inactive),-0.313 (inactive),-0.199 (inactive)
Cc1ccc(F)cc1S(=O)(=O)N[C@@H]1CCN(Cc2ccc(CC(C)C)cc2)C1,-0.367,-17.2 (active),-0.653 (inactive),-0.687 (inactive),0.294 (inactive),-14.5 (active),-20.3 (active),-17.4 (active),-1.89,-0.106,-0.112 (inactive),-0.583,-1.66,-4.52 (inactive),-0.496 (inactive),-0.724 (inactive)
CC(C)NC(=O)[C@@H]1c2ccccc2C(=O)N(CC23CC4CC(CC(C4)C2)C3)[C@H]1c1ccc(CO)cc1,0.64,-1.23 (inactive),0.955 (inactive),0.61 (inactive),0.553 (inactive),-1.52 (inactive),0.765 (inactive),1.59 (inactive),0.834,-0.0172,0.166 (inactive),0.661,-1.84,-4.68 (inactive),-0.111 (inactive),-0.0146 (inactive)
CC(C)C[C@@H]1NC(=O)[C@H]2C[C@@H](C(=O)O)[C@@H](c3ccc(O)cc3)N2C1=O,0.374,0.0437 (inactive),0.816 (inactive),0.425 (inactive),-0.86 (inactive),1.58 (inactive),-0.139 (inactive),-0.456 (inactive),0.453,-0.125,0.0473 (inactive),0.86,-0.251,-2.19 (inactive),-0.523 (inactive),-0.332 (inactive)
COCCOC(=O)N1C(=O)[C@@]2(c3cc(C#CCNC(N)=O)ccc31)[C@H](c1ccccc1OCCO)N1[C@H](c3ccccc3)[C@H](c3ccccc3)OC(=O)[C@H]1[C@@H]2C(=O)N1CCN(c2ncccn2)CC1,-0.0783,0.353 (inactive),-0.0546 (inactive),-1.48 (inactive),2.49 (inactive),0.733 (inactive),0.924 (inactive),1.18 (inactive),0.241,-0.152,0.521 (inactive),0.787,-2.09,-0.789 (inactive),-0.44 (inactive),-0.438 (inactive)
CC(C)(C)OC(=O)CC[C@]1(C(=O)NCc2ccccc2)N=C(c2ccc(OCCCO)cc2)O[C@H]1c1ccccc1,0.461,0.69 (inactive),-0.768 (inactive),0.218 (inactive),0.469 (inactive),0.543 (inactive),0.732 (inactive),0.03 (inactive),-0.135,-0.16,0.124 (inactive),0.846,-1.58,-6.62 (inactive),-0.179 (inactive),-0.062 (inactive)
CCc1cccc(NC(=O)O[C@H]2[C@H](OC(=O)Nc3ccc4c(c3)OCO4)[C@@H](OC(=O)Nc3ccc4c(c3)OCO4)[C@@H](OC)O[C@@H]2CO)c1,1,1.04 (inactive),-0.517 (inactive),-0.0004 (inactive),0.745 (inactive),1.88 (inactive),1.57 (inactive),0.494 (inactive),-0.36,-0.173,0.0979 (inactive),-0.0177,-2.23,-6.22 (inactive),-0.313 (inactive),0.165 (inactive)
CCCNC(=O)[C@@H]1c2ccccc2C(=O)N(c2ccc(C)cn2)[C@H]1c1ccc(CO)cc1,0.306,0.325 (inactive),-0.472 (inactive),-0.165 (inactive),0.388 (inactive),-0.826 (inactive),0.232 (inactive),0.0239 (inactive),-0.682,-0.165,-0.239 (inactive),-0.314,0.167,-2.4 (inactive),0.929 (inactive),0.52 (inactive)
CC(C)NC(=O)[C@@]1(C)c2ccccc2C(=O)N(Cc2cc(F)cc(C(F)(F)F)c2)[C@H]1c1ccc(CO)cc1,-0.0499,0.118 (inactive),0.0847 (inactive),0.0724 (inactive),0.897 (inactive),-0.0826 (inactive),-0.0821 (inactive),-0.043 (inactive),-0.744,-0.157,1.06 (inactive),0.863,0.281,-3.73 (inactive),0.0123 (inactive),-0.37 (inactive)
CN1C(=O)C2C=CC(C(O)c3ccc(Br)cc3)N(N(c3ccccc3)c3ccccc3)C2C1=O (stereo not drawn),-0.456,0.431 (inactive),-1.19 (inactive),1.02 (inactive),1.01 (inactive),1.32 (inactive),-0.499 (inactive),-0.283 (inactive),-0.629,-0.0255,0.654 (inactive),0.266,-0.233,-0.704 (inactive),0.63 (inactive),0.0215 (inactive)
COC(=O)[C@@]1(Cc2ccc(F)cc2)[C@H]2c3cc(C(=O)N(C)C)n(Cc4ccc(OC)c(OC)c4)c3C[C@H]2CN1C(=O)c1ccccc1,-1.05,-0.0211 (inactive),-1.8 (inactive),-3.71 (inactive),3.14 (inactive),0.348 (inactive),-0.252 (inactive),-1.45 (inactive),-0.484,0.276,0.316 (inactive),0.835,-1.03,-3.65 (inactive),0.427 (inactive),0.753 (inactive)
COc1ccc([Si](C)(C)[C@@H]2[C@@H](CCO)O[C@]3(C(=O)N(Cc4ccc(NC(C)=O)cc4)c4ccccc43)[C@H]2C)cc1,-2.52,1.6 (inactive),-5.15 (inactive),-1.34 (inactive),-0.094 (inactive),3.91 (inactive),-0.486 (inactive),-0.937 (inactive),-5.29,0.0291,0.935 (inactive),0.811,-2.92,-5.34 (inactive),-0.861 (inactive),-0.16 (inactive)
CC(C)C[C@@H]1NC(=O)[C@H]2C[C@@H](C(=O)NCCCCCCN(C)C)[C@@H](c3cccc(OCCO)c3)N2C1=O,-0.233,-0.0693 (inactive),-0.891 (inactive),0.344 (inactive),-0.0059 (inactive),-0.159 (inactive),0.0442 (inactive),0.0484 (inactive),-0.992,0.0753,2.09 (inactive),0.905,0.063,-4 (inactive),-0.111 (inactive),0.186 (inactive)
C=C(COC)/C(=C/C[C@H](OC(=O)c1ccncc1)c1ccc(CO)o1)c1cc(C(=O)OC)ccc1OC,-0.0086,-0.154 (inactive),-0.486 (inactive),-1.02 (inactive),1.11 (inactive),-0.328 (inactive),-0.268 (inactive),0.0389 (inactive),0.343,-0.168,-0.222 (inactive),0.483,0.215,-5.06 (inactive),-0.35 (inactive),-0.437 (inactive)
C=CCOC(=O)[C@H]1[C@@H]2C(=O)O[C@@H](c3ccccc3)[C@@H](c3ccccc3)N2[C@@H](c2ccc(OCCOC(=O)[C@H]3C[C@H]4C(=O)N[C@@H](Cc5ccccc5)C(=O)N4[C@H]3c3ccc(O)cc3)cc2)[C@]12C(=O)Nc1ccccc12,0.696,1.32 (inactive),1.17 (inactive),-0.869 (inactive),2.64 (inactive),1.71 (inactive),-0.38 (inactive),0.124 (inactive),1.74,0.0015,2.32 (inactive),0.823,-1.62,1.08 (inactive),0.464 (inactive),0.685 (inactive)
CCCC[C@H]1OB(O)C[C@H]2C1=C(C)C[C@H]1C(=O)N(C)C(=O)[C@H]12,-0.539,-2.09 (inactive),-0.596 (inactive),-0.829 (inactive),0.4 (inactive),-0.776 (inactive),0.506 (inactive),0.499 (inactive),-0.466,-0.256,0.756 (inactive),0.608,2.46,-9.92 (active),0.327 (inactive),0.547 (inactive)
COCCOC(=O)N1C(=O)[C@@]2(c3cc(C#Cc4ccc(OC)cc4)ccc31)[C@H](c1ccc(O)cc1)N1[C@H](c3ccccc3)[C@H](c3ccccc3)OC(=O)[C@H]1[C@@H]2C(N)=O,-0.422,-0.306 (inactive),-1.02 (inactive),-0.0395 (inactive),0.898 (inactive),0.0054 (inactive),0.761 (inactive),0.0669 (inactive),-2.3,-0.0559,-0.0296 (inactive),0.754,-0.687,-1.15 (inactive),-0.425 (inactive),-0.461 (inactive)
CCOC(=O)C1=CC[C@H]2C(=O)N(CC)C(=O)[C@@H]12,0.507,1.31 (inactive),0.293 (inactive),0.467 (inactive),0.0236 (inactive),1.38 (inactive),-0.0583 (inactive),-0.196 (inactive),0.667,-0.311,0.223 (inactive),0.343,-0.239,-2.15 (inactive),0.379 (inactive),-0.0238 (inactive)

# Reference: PubChem BioAssay
